# Results with a measured potency or affinity are listed apart.
# Columns and labels:
# Klebsiella pneumoniae = conditions: Concentration 32 ug.mL-1;; ASSAY_TEST Inhibition of Bacterial Growth; detection method Absorption (OD600); MEDIA CAMHB; plate type 384well; NBS; CORNING #3640; time 18 hr
# Candida albicans = conditions: Concentration 32 ug.mL-1; ASSAY_TEST Inhibition of Fungal Growth; detection method Absorption (OD530)
# Cryptococcus neoformans = conditions: Concentration 32 ug.mL-1; ASSAY_TEST Inhibition of Fungal Growth; detection method Resazurin; Absorption (OD600-OD570); plate type 384well; NBS; CORNING #3640
SMILES,Inhibition (Klebsiella pneumoniae) [%],Inhibition (Candida albicans) [%],Inhibition (Cryptococcus neoformans) [%]
Cc1ccc(-c2cc3c4nnc(CCC(=O)N5CCN(c6ccccc6F)CC5)n4ccn3n2)cc1C,8.56,3.28,-23.24
COc1ccc(CN(c2cc(C)cc(C)c2)S(=O)(=O)c2cccn3cnnc23)cc1F,-0.72,0.54,-10.15
Cc1ccc(CNC(=O)c2ccc3nn(CC(=O)Nc4ccc(C(F)(F)F)cc4)c(=O)n3c2)cc1,8.75,7.7,-15.23
CC(C)c1nnc2c(=O)n(CC(=O)Nc3ccc(F)cc3)c3ccccc3n12,21.13,1.82,-21.16
O=S(=O)(c1ccc2nncn2c1)N(Cc1cc(F)cc(F)c1)c1ccccc1,-3.49,-0.85,-9.11
CCOC(=O)c1ccccc1NC(=O)Cn1nc2c(Sc3ccccc3)nccn2c1=O,9.77,-1.59,-6.53
COc1cc(OC)c(NC(=O)Cn2nc3c(Oc4ccc(C)cc4)nccn3c2=O)cc1Cl,2,2.42,-3.76
Cc1ccc(-n2ccn3c(SCC(N)=O)nnc3c2=O)cc1C,20.66,1.07,-10.4
CCCCOc1ccc(-c2cc3c4nnc(SCC(=O)Nc5ccc(C)c(F)c5)n4ccn3n2)cc1,6.88,11.03,-15.89
COc1cccc(Sc2nc3ccccc3n3c(=O)n(CC(=O)Nc4cccc(C#N)c4)nc23)c1,5.87,14.41,-21.13
CCCc1nnc2c(=O)n(CC(=O)Nc3ccc(Cl)c(Cl)c3)c3ccccc3n12,5.7,0.11,-14.21
COC(=O)c1ccc(NC(=O)CSc2nnc3ccc(C(=O)Nc4cccc(F)c4)cn23)cc1,4.63,2.52,-5.98
Cc1ccc(NC(=O)Cn2nc3ccc(SC(C)(C)C)nn3c2=O)cc1Cl,12.42,1.72,-28.11
Cc1cc(C)c(NC(=O)Cn2nc3c(Sc4ccccc4)nccn3c2=O)c(C)c1,-3.36,5.92,-6.18
CC1CCN(C(=O)Cn2nc3n(Cc4cccs4)c(=O)c4sccc4n3c2=O)CC1,0.67,6.15,-10.95
CCc1nnc2c(S(=O)(=O)N(Cc3ccccc3C)c3ccc(C(C)C)cc3)cccn12,3.73,21.84,-8.38
COc1ccc(CN(c2ccc(F)cc2)S(=O)(=O)c2ccc3nnc(C)n3c2)cc1F,2.68,1.42,-6.58
O=S(=O)(c1ccc2nncn2c1)N(Cc1ccccc1F)c1ccc2c(c1)OCCO2,4.19,7.13,-6.58
Cc1nnc2c(S(=O)(=O)N(Cc3ccc(F)cc3)c3ccc(F)c(F)c3)cccn12,11.53,8.25,-10.38
COc1ccc(N(Cc2cccc(F)c2)S(=O)(=O)c2ccc3nncn3c2)cc1,25.01,3.57,-1.54

SMILES,Inhibition (Klebsiella pneumoniae) [%],Inhibition (Candida albicans) [%],Inhibition (Cryptococcus neoformans) [%]
O=c1n(Cc2cccc(C(F)(F)F)c2)nc2c(S(=O)(=O)N3CCCCC3)cccn12,6.48,1.28,-8.66
O=c1c2nnc(SCc3cccc(F)c3)n2ccn1-c1ccc(Br)cc1,8.43,4.16,-10.68
CCC(C)NC(=O)CSc1nnc2c(=O)n(Cc3ccc(F)cc3)ccn12 (stereo not given),6.96,1.05,-22.53
O=C(Cn1nc2ccc(Sc3ccccc3)nn2c1=O)N1CCN(c2ccc(F)cc2)CC1,5.94,0.64,-5.51
C=Cc1ccc(Cn2nc3c(=O)n(-c4ccc(C)c(C)c4)ccn3c2=O)cc1,9.34,3.74,-5.84
COc1cc(NC(=O)C(C)Sc2nnc3c(=O)n(-c4ccc(C)c(C)c4)ccn23)cc(OC)c1 (stereo not given),1.23,2.85,-8.2
CC(C)(C)Sc1ccc2nn(CC(=O)NCc3ccc(Cl)cc3)c(=O)n2n1,10.39,0.88,-9.66
Cc1ccc(NC(=O)Cn2nc3ccc(SC(C)(C)C)nn3c2=O)c(C)c1,14.3,1.14,-21.84
O=C(CSc1nnc2n(CC3CCCO3)c(=O)c3sccc3n12)Nc1ccc(F)cc1Cl (stereo not given),1.23,-2.01,-23.1
CC(C)c1nnc2c(=O)n(CC(=O)Nc3ccccc3)c3ccccc3n12,14.31,3.67,-25.44
Cc1cc(C)cc(NC(=O)Cn2nc3c4cc(-c5ccc(C)c(C)c5)nn4ccn3c2=O)c1,6.91,7.8,-17.96
Cc1ccc(-c2cc3c4nnc(SCC(=O)Nc5ccccc5Br)n4ccn3n2)cc1,5.31,5.08,-35.04
O=C(CSc1nnc2c(=O)n(-c3ccc(F)c(F)c3)ccn12)c1c[nH]c2ccccc12,5.97,22.97,-8.04
O=c1c2nn(Cc3c(F)cccc3Cl)c(=O)n2ccn1-c1ccccc1,15.43,1.25,-4.81
COc1ccccc1NC(=O)Cn1nc2n(CCCOC(C)C)c(=O)c3ccccc3n2c1=O,12.77,2.2,-35.55
COc1ccc(CNC(=O)CSc2nnc3c4cc(-c5ccc(C)cc5)nn4ccn23)cc1,9.18,1.16,-27.11
CCc1ccccc1Sc1nccn2c(=O)n(CC(=O)Nc3ccc(C)cc3)nc12,-4.69,39.33,-9.26
CCN(C(=O)Cn1nc2cc(C)nc(Nc3ccc(C)c(F)c3)n2c1=O)c1ccccc1,13.32,0.56,-6.91
Cc1cc2nn(CC(=O)NCc3ccccc3)c(=O)n2c(Nc2ccc(C)c(F)c2)n1,12.56,6.49,-3.12
Cc1ccc(NC(=O)Cn2nc3ccc(C(=O)NCc4ccccc4)cn3c2=O)c(Br)c1,-0.66,7.92,-19.22

SMILES,Inhibition (Klebsiella pneumoniae) [%],Inhibition (Candida albicans) [%],Inhibition (Cryptococcus neoformans) [%]
Cc1ccc(-n2ccn3c(=O)n(Cc4ccccc4Cl)nc3c2=O)cc1C,4.31,3.38,-10.75
CCC(C)NC(=O)Cn1nc2n(CCC(=O)NC3CCCCC3)c(=O)c3ccccc3n2c1=O (stereo not given),-2.01,3.91,-20.86
O=C(Cn1nc2c(=O)n(-c3ccc(Br)cc3)ccn2c1=O)Nc1ccc(F)cc1F,7.12,0.41,-12.15
O=C(Cn1nc2ccc(-c3ccc(Cl)cc3)nn2c1=O)N1CCN(c2ccccc2)CC1,-0.57,-1.89,-9.03
Cc1ccc(-c2cc3c4nnc(SCC(=O)Nc5cccc(Br)c5)n4ccn3n2)cc1,4.45,7.43,-29.25
COc1ccc(-c2cc3c4nn(CC(=O)Nc5ccc(F)cc5)c(=O)n4ccn3n2)cc1,1.02,15.17,-16.6
CCc1nnc2ccc(S(=O)(=O)N(Cc3cccc(F)c3)c3ccc(OC)cc3)cn12,-6.85,1.92,-10.67
Cc1ccc(NC(=O)Cn2nc3ccc(-c4ccccc4)nn3c2=O)cc1,0.91,16.23,-12.72
CCc1ccc(NC(=O)Cn2nc3n(Cc4ccco4)c(=O)c4sccc4n3c2=O)cc1,-2.12,5.72,-17.39
COc1cc(OC)c(NC(=O)Cn2nc3c(Sc4cccc(C)c4)nccn3c2=O)cc1Cl,10.68,47.09,-23.34
CCCN(C)c1nccn2c(=O)n(CC(=O)Nc3ccc(Br)cc3)nc12,7.69,3.8,-7.69
CCc1ccc(N(Cc2cccc(OC)c2)S(=O)(=O)c2cccn3cnnc23)cc1,14.16,4.11,-10.89
COc1ccc(-c2cc3c4nnc(SCC(=O)Nc5ccc(OC)c(Cl)c5)n4ccn3n2)cc1,6.25,2.5,-21.63
CCOc1ccccc1NC(=O)Cn1c(=O)c2nnc(C(C)C)n2c2ccccc21,4.41,1.06,-2.8
COc1ccccc1-n1ccn2c(SCc3cc(C)ccc3C)nnc2c1=O,16.48,0.1,-7.82
CCCCn1c(=O)c2sccc2n2c(=O)n(CC(=O)c3ccc(C)cc3C)nc12,10.99,-0.48,-20
COC(=O)c1ccc(Cn2nc3ccc(S(=O)(=O)N4CCCCCC4)cn3c2=O)o1,1.98,-1.08,-5.87
Cc1ccc(NC(=O)Cn2nc3c4c5c(sc4ncn3c2=O)CCCC5)cc1C,7.59,3.92,-29.29
COc1ccc(CNC(=O)Cn2nc3c4cc(-c5ccc(OC)cc5)nn4ccn3c2=O)cc1,9.14,-2.24,-14.67
Cc1ccc(NC(=O)Cn2nc3ccc(-c4ccc(C)c(C)c4)nn3c2=O)cc1,11.7,-0.59,-13.68
